Here are results for 13 compounds from PubChem BioAssay (NCATS).

Several values for one entry are separate records, joined by “and”; a condition that tells them apart may be missing. Equal entries are not always repeated. Values without a mark were called inactive. Inconclusive results are not listed. Activity calls are given as the source filed them. Unless noted, the call rests on the fitted dose curve; in most records, active means well fitted curve in the direction sought with a large enough effect; inconclusive means small, poorly fitted or top-dose-only effect, or another doubt; inactive means no such curve, though single readings can be large; an effect the other way counts as inactive or inconclusive.

Experiment [1] has as its system WaGa. The experiment can be described thus: qHTS assay to identify novel small-molecules to repurpose for Merkel cell carcinoma treatment (AID 1296009). Further: nearly all actives have a fitted effect of over 60% in size. Further: potency means the concentration at half of the fitted maximal effect. The conditions noted are these: MCC and control cell lines, CellTiter-Glo viability, 72 h; series mostly up to 46 µM. In a few lines:
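Cell viability measured by CellTiter-Glo following 72 hr compound treatment at 37 degree celsius, with NPC and MIPE libraries tested in 8- and 11-point concentration series.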
(In general: qHTS replaces the single test concentration by a dilution series.)

Experiment [2] has as its system C33A. The experiment is described as follows: Primary qHTS to identify gynecologic anti-cancer compounds using libraries of approved drugs and bioactive compounds (AID 1345084). Further: nearly all actives have a fitted effect of over 55% in size. Further: potency means the concentration at half of the fitted maximal effect. As to conditions: Gynecologic cancer cell panel viability, ATPlite luminescence, 48 h; series mostly up to 57.5 µM. In a few lines:
(§1)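 Cell viability after 48 h drug treatment, ATPlite luminescence readout; five doses.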

Experiment [3] deals with CAOV3. Described as above. As to conditions: Gynecologic cancer cell panel viability, ATPlite luminescence, 48 h; series mostly up to 57.5 µM. In a few lines: as §1
On the technique in general: Cellular ATP, detected with luciferase, serves as a proxy for viable cell number.

The subject of experiment [4] is CASKI. Described as above. As to conditions: Gynecologic cancer cell panel viability, ATPlite luminescence, 48 h; series mostly up to 57.5 µM. In a few lines:
as §1

The test system of experiment [5] is Es-2. Described as above. The conditions noted are these: Gynecologic cancer cell panel viability, ATPlite luminescence, 48 h; series mostly up to 57.5 µM. A digest of the protocol:
as §1

Experiment [6] deals with HeLa. The description is as above. The conditions noted are these: Gynecologic cancer cell panel viability, ATPlite luminescence, 48 h; series mostly up to 57.5 µM. In a few lines: as §1
In experiment [7] the test system is Hek293T. The experiment is described as above. The conditions noted are these: Gynecologic cancer cell panel viability, ATPlite luminescence, 48 h, control line for the selectivity index; series mostly up to 57.5 µM. A digest of the protocol: as §1
In experiment [8] the test system is JEG-3. The experiment is described as above. The conditions noted are these: Gynecologic cancer cell panel viability, ATPlite luminescence, 48 h; series mostly up to 57.5 µM. A digest of the protocol:
as §1

Experiment [9] deals with OV90. Described as above. As to conditions: Gynecologic cancer cell panel viability, ATPlite luminescence, 48 h; series mostly up to 57.5 µM. In a few lines: as §1
For experiment [10], the system named is SKOV3. The experiment is described as above. The conditions noted are these: Gynecologic cancer cell panel viability, ATPlite luminescence, 48 h; series mostly up to 57.5 µM. In a few lines:
as §1

The subject of experiment [11] is Tov112D. The experiment is described as above. The conditions noted are these: Gynecologic cancer cell panel viability, ATPlite luminescence, 48 h; series mostly up to 57.5 µM. A digest of the protocol:
as §1

The nature of experiment [12]: Drug repurposing screens with cells derived from glioblastoma tumor samples (AID 1345199). Further: on the % scale 0 is the no-effect control and ±100 the full control effect; nearly all actives have a fitted effect of over 40% in size. As to conditions: GBM patient neurospheres viability, ATP luminescence, 48 h; Potency: tumour line A unless noted; series mostly up to 45.9 µM. In a few lines:
(§2)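 Primary testing used CD133+ neurospheres from four GBM patients, seven concentrations, 48 h exposure and ATP-based viability; confirmation added three slower-growing patient lines.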

For experiment [13], the system named is astro. The experiment is described as above. As to conditions: viability, ATP luminescence, 48 h; series mostly up to 45.9 µM. A digest of the protocol: as §2
The target of experiment [14] is Nuclear receptor subfamily 1 group I member 2 (Rattus norvegicus) (UniProt Q9R1A7). The experiment can be described thus: qHTS assay for small molecule activators of the rat pregnane X receptor (rPXR) signaling pathway (AID 651751; call rule not given here; further: 0% is about no effect). The conditions noted are these: rPXR reporter cells, luciferase (One-Glo), 24 h.
For experiment [15], the system named is PA-1. The experiment can be described thus: Primary qHTS to identify gynecologic anti-cancer compounds using libraries of approved drugs and bioactive compounds (AID 1345084). Further: nearly all actives have a fitted effect of over 55% in size. Further: potency means the concentration at half of the fitted maximal effect. The conditions noted are these: Gynecologic cancer cell panel viability, ATPlite luminescence, 48 h; series mostly up to 57.5 µM. A digest of the protocol: as §1
The test system of experiment [16] is Tov-21-G. Described as above. The conditions noted are these: Gynecologic cancer cell panel viability, ATPlite luminescence, 48 h; series mostly up to 57.5 µM. A digest of the protocol:
as §1

Experiment [17] is described as follows: qHTS assay for small molecule activators of the human pregnane X receptor (PXR) signaling pathway (AID 720659; call rule not given here; further: 0% is about no effect).

Nuclear receptor subfamily 1 group I member 2 (Rattus norvegicus), sequence (Q9R1A7 whole entry, looked up): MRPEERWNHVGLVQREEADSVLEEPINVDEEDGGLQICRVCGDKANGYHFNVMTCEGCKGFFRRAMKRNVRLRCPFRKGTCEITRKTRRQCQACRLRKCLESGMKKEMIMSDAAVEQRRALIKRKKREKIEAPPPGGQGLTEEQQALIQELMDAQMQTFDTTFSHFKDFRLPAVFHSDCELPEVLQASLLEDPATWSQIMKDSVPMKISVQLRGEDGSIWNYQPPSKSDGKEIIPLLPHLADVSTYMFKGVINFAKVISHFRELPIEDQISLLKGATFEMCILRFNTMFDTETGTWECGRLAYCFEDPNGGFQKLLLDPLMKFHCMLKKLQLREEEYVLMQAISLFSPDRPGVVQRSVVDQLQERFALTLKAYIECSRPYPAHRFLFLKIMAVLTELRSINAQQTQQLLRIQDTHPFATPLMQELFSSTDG

With `CCCCCCCCc1ccc(O)cc1`, the Potency in [1] was 43.7 µM (active); in experiment [2] it was 25.1 µM (active). In addition, the Potency result in experiment [3], in [4], in experiment [5], in experiment [6], in experiment [7] and in experiment [8] was “inactive” in each case. For the same compound, the Potency entry in [9], in [10], in [11], in experiment [12] and in [13] was “inactive” each time. The max response in experiment [14] was 3.32% and -2.12%.

Take `O=[N+]([O-])/N=C1\NCCN1Cc1ccc(Cl)nc1`: the Potency result in experiment [1], in experiment [2], in experiment [3], in experiment [4], in experiment [5] and in [6] was “inactive” in each case. In addition, the Potency result in experiment [7], in experiment [8], in [9], in [15], in experiment [10] and in [16] was “inactive” throughout. The Potency result in experiment [11] and in experiment [13] was “inactive” throughout. Also, the max response in experiment [14] was 4.35%. Also, the compound was classed as inactive in experiment [17].

For `O=C1C(I)=CC(=C(c2cc(I)c(O)c(I)c2)c2ccccc2C(=O)O)C=C1I`, the Potency result in [1], in experiment [2], in experiment [3], in experiment [4], in experiment [5] and in experiment [6] was “inactive” in each case. Moreover, the Potency entry in experiment [7], in [8], in experiment [9], in experiment [15], in experiment [10] and in [16] was “inactive” throughout. Moreover, the Potency entry in [11] and in [12] was “inactive” each time.

`CC(=O)N(C)c1cccc(-c2ccnc3c(C(=O)c4cccs4)cnn23)c1`: the Potency result in experiment [1], in experiment [2], in experiment [3], in [4], in experiment [5] and in experiment [6] was “inactive” in each case. The Potency result in experiment [7], in experiment [8], in [9], in experiment [15], in experiment [10] and in [16] was “inactive” throughout. The Potency result in experiment [11] was “inactive”.

For `CCC(=O)O[C@@H]1C=C2CCC3C(CCC4(C)C3CC[C@@H]4OC(=O)CC)C2CC1` (stereo partly specified), the Potency entry in experiment [1], in [2], in experiment [3], in [4], in experiment [5] and in [6] was “inactive” in each case. Moreover, the Potency result in experiment [7], in experiment [8], in experiment [15], in experiment [10], in [16] and in experiment [11] was “inactive” each time.

Consider `O=[N+]([O-])c1c(Cl)c(Cl)cc(Cl)c1Cl`, for which the Potency result in experiment [1], in [2], in experiment [3], in experiment [4], in [5] and in experiment [6] was “inactive” in each case. In addition, the Potency entry in [7], in experiment [8], in experiment [9], in experiment [15], in experiment [16] and in experiment [11] was “inactive” throughout. Also, the Potency result in experiment [12] and in experiment [13] was “inactive” in each case. Further, the max response in experiment [14] is 3.25%. Moreover, the compound was called inactive in [17].

`CC(N[C@H]1C[C@H]1c1ccccc1)c1ccc2c(c1)OCCO2` (stereo partly specified): the Potency entry in [1], in [2], in experiment [3], in [4], in [5] and in experiment [6] was “inactive” each time. Besides, the Potency result in [7], in experiment [8], in experiment [9], in experiment [15], in experiment [16] and in experiment [11] was “inactive” in each case.

With `COCCOCCO`, the Potency entry in experiment [1], in [2], in experiment [3], in [4], in experiment [5] and in experiment [6] was “inactive” throughout. For the same compound, the Potency result in experiment [7], in experiment [8], in experiment [15], in experiment [10], in experiment [16] and in experiment [11] was “inactive” each time. Further, the Potency result in [12] is “inactive”.

Take `Nc1c(Cl)c(Cl)c(Cl)c(Cl)c1Cl`: the Potency result in [1], in [2], in experiment [3], in experiment [4], in experiment [5] and in experiment [6] was “inactive” in each case. In addition, the Potency entry in experiment [7], in experiment [8], in [9], in experiment [15], in experiment [16] and in experiment [11] was “inactive” each time. For the same compound, the Potency entry in [12] and in experiment [13] was “inactive” each time. Also, the max response in experiment [14] was 0.456%. In [17], the outcome was inactive.

Consider `CC[N+]1(CCOC(=O)C(O)(c2ccccc2)c2ccccc2)CCCCC1`, for which the Potency entry in [1], in experiment [2], in experiment [3], in experiment [4], in experiment [5] and in experiment [6] was “inactive” each time. Besides, the Potency entry in experiment [7], in [8], in [9], in [15], in experiment [10] and in experiment [16] was “inactive” throughout. For the same compound, the Potency entry in [11], in [12] and in [13] was “inactive” in each case.

As to `COC(C)(C)CCCC(C)C/C=C/C(C)=C/C(=O)OC(C)C` (stereo unspecified), the Potency entry in experiment [1], in [2], in experiment [3], in [4], in [5] and in [6] was “inactive” in each case. Also, the Potency entry in experiment [7], in [8], in experiment [9], in [15], in experiment [10] and in [16] was “inactive” each time. Further, the Potency result in [11] and in [13] was “inactive” each time.

Turning to `CC1=C(C(=O)O)N2C(=O)[C@@H](N)[C@H]2SC1`, the Potency result in [1], in experiment [2], in experiment [3], in [4], in [5] and in [6] was “inactive” each time. The Potency result in experiment [7], in [8], in experiment [9], in [15], in experiment [10] and in [16] was “inactive” in each case. The Potency entry in experiment [11] was “inactive”.

Turning to `O=C1C=CC[C@@H]2[C@H]3CCCN4CCC[C@@H](CN12)[C@@H]34`, the Potency result in [1], in [2], in experiment [3], in experiment [4], in experiment [5] and in experiment [6] was “inactive” each time. For the same compound, the Potency result in experiment [7], in experiment [8], in experiment [9], in experiment [15], in experiment [10] and in experiment [16] was “inactive” each time. Also, the Potency result in experiment [11] was “inactive”.
